Results filed as inconclusive are left out. The source made the active and inactive calls. Unless noted, calls come from the whole dose curve; as a rule, active = well fitted curve in the direction sought with a large enough effect; inconclusive = small, poorly fitted or top-dose-only effect, or another doubt; inactive = no such curve, though single readings can be large; an effect the other way counts as inactive or inconclusive.

We go through 6 molecules from PubChem BioAssay (NCATS).

Assay [1] deals with Glucocorticoid receptor (Homo sapiens) (UniProt P04150). Put plainly: qHTS assay for small molecule agonists of glucocorticoid receptor signaling (AID 588532; active = well fitted curve in the direction sought with a large enough effect in the signal ratio, with a control signal flat; the % refers to the signal ratio;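 note: 100% = dexamethasone at 0.1 µM and 0% = DMSO only wells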). The following applies: HeLa MMTV-bla, beta-lactamase ratio, agonist, 18 h; stronger effect = higher value; percent of dexamethasone control, DMSO zero. In outline:
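Agonist-mode qHTS: GRE-driven beta-lactamase in HeLa cells exposed 18 h to titrated compounds (up to 92 uM), then CCF4 ratio read after 2 h at RT; Hill-fitted EC50, efficacy relative to 0.1 uM dexamethasone.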

Assay [2] shares this target. The experiment in a line: qHTS assay for small molecule antagonists of glucocorticoid receptor signaling (AID 588533; active = well fitted inhibition curve with a large enough effect in the signal ratio, with a control signal flat, not every such curve was filed as active; the % refers to the signal ratio;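 note: cells stimulated with 2 nM dexamethasone as agonist; % is set by controls: 0 for no effect and ±100 for the full control effect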). The following applies: HeLa MMTV-bla, GRE beta-lactamase ratio, antagonist mode, 18 h; series mostly up to 76.8 µM. In outline:
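Antagonist-mode qHTS: compound titrations added to GRE-bla HeLa cells, then dexamethasone 2 nM final; 18 h, 37 C. CCF4 FRET fluorescence normalized to dexamethasone and DMSO; IC50 from Hill fit.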
In general terms: qHTS replaces the single test concentration by a dilution series.

The nature of assay [3]: qHTS assay for small molecule antagonists of peroxisome proliferator-activated receptor delta signaling (AID 588535; active = well fitted inhibition curve with a large enough effect in the signal ratio, with a control signal flat, not every such curve was filed as active; the % refers to the signal ratio;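 for max response: cells co-treated with a PPAR-delta agonist as stimulator during compound exposure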). The following applies: HEK293T PPARd-UAS-bla, beta-lactamase FRET ratio, 18 h; 460 nm channel. In outline:
(§1)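 HEK293T PPAR-delta-UAS-bla cells, 4000/well, 2% charcoal/dextran FBS; 5 h 37 C; cpd titration; 18 h 37 C; CCF4 2 h RT; FI 460/530 nm; Hill fit → IC50, efficacy.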

Assay [4] has as its target Peroxisome proliferator-activated receptor delta (Homo sapiens) (UniProt Q03181). Described as above. The following applies: HEK293T PPARd-UAS-bla, beta-lactamase FRET ratio, 18 h; series mostly up to 76.7 µM. In outline:
as §1

Assay [5] has as its target Vitamin D3 receptor (Homo sapiens) (UniProt P11473). The experiment in a line: qHTS assay for small molecule antagonists of vitamin D receptor signaling (AID 588541; calls by dose curve;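 note: receptor activated by calcitriol during compound treatment; % is set by controls: 0 for no effect and ±100 for the full control effect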). The following applies: HEK293T VDR-UAS-bla, beta-lactamase ratio, antagonist mode; series mostly up to 76.7 µM. In outline: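 Antagonist-mode beta-lactamase reporter assay: HEK293T VDR-UAS-bla cells were exposed to titrated compound alongside 1-alpha,25-dihydroxyvitamin D3 at 3 nM final for 16 h. Values were normalized to the 50 nM agonist control and DMSO basal, with IC50 and efficacy from Hill equation fits.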

Assay [6] has the same target. The experiment in a line: qHTS assay for small molecule agonists of vitamin D receptor signaling (AID 588543; calls by dose curve;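 note: 0% = DMSO basal and 100% = reference agonist control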). The following applies: HEK293T VDR-UAS-bla, beta-lactamase ratio, 16 h; series mostly up to 76.8 µM. In outline:
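Measured: β-lactamase reporter activity (CCF4, 405 nm excitation, 460/530 nm emission) in HEK293T VDR-UAS-bla cells after 16 h compound exposure at 37 °C. Normalization against 50 nM 1α,25-dihydroxyvitamin D3 and DMSO; Hill-fit EC50.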

Assay [7] concerns the target Retinoic acid receptor RXR-alpha (Homo sapiens) (UniProt P19793). Put plainly: qHTS assay for small molecule agonists of retinoid X receptor alpha signaling (AID 588544; calls by dose curve;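 note: 0% = DMSO basal wells and 100% = reference agonist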). The following applies: HEK293T RXRa-UAS-bla, beta-lactamase reporter, 18 h; series mostly up to 76.7 µM.
The target of assay [8] is Thyroid hormone receptor beta (Homo sapiens) (UniProt P10828). The experiment in a line: qHTS assay for small molecule agonists of thyroid hormone receptor beta signaling (AID 588545; calls by dose curve). The following applies: TR-UAS-bla GripTite HEK 293, beta-lactamase ratio, agonist mode, 18 h; series mostly up to 76.7 µM. In outline: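 Agonist-mode beta-lactamase reporter assay, HEK 293 cells, 2% charcoal/dextran FBS; cells plated 4 hrs, compound 18 hrs at 37 C, CCF4 2 hrs RT. Normalized to 10 nM T3 (100%) and DMSO (0%); Hill fit gives EC50, efficacy.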
Thyroid hormone receptor beta (Homo sapiens), sequence (P10828 whole entry, looked up): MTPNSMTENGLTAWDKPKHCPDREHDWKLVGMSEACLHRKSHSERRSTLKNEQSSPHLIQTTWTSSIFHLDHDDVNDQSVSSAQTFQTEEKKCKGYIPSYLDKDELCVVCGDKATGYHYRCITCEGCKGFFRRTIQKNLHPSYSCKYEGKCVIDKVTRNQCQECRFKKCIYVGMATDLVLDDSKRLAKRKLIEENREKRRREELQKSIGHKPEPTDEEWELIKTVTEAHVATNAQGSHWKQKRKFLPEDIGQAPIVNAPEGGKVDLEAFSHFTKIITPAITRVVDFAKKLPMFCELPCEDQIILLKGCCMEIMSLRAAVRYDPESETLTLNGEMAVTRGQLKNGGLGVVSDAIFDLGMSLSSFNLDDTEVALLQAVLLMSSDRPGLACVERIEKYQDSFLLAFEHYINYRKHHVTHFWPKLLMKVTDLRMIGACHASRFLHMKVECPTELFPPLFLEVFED

Assay [9] can be described thus: qHTS assay for small molecule antagonists of retinoid X receptor alpha signaling (AID 588546; active = well fitted inhibition curve with a large enough effect in the signal ratio, with a control signal flat, not every such curve was filed as active; the % refers to the signal ratio;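 note: cells stimulated with 9-cis-retinoic acid as agonist; % is set by controls: 0 for no effect and ±100 for the full control effect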). The following applies: HEK293T RXRa-UAS-bla, beta-lactamase ratio, antagonist mode; measured here: W530 green channel, cytotoxicity proxy. In outline: (§2)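 Beta-lactamase reporter inhibition, read as CCF4 fluorescence ratio (ex 405, em 460/530 nm) after 2 h at RT. HEK293T UAS-bla cells, 2500/well, were stimulated with 9-cis-RA at 500 or 100 nM final alongside test compound for 18 h at 37 C.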

The target of assay [10] is Retinoic acid receptor RXR-alpha (Homo sapiens) (UniProt P19793). The description is as above. The following applies: HEK293T RXRa-UAS-bla, beta-lactamase ratio, antagonist mode. In outline: as §2
Retinoic acid receptor RXR-alpha (Homo sapiens), sequence (P19793 whole entry, looked up): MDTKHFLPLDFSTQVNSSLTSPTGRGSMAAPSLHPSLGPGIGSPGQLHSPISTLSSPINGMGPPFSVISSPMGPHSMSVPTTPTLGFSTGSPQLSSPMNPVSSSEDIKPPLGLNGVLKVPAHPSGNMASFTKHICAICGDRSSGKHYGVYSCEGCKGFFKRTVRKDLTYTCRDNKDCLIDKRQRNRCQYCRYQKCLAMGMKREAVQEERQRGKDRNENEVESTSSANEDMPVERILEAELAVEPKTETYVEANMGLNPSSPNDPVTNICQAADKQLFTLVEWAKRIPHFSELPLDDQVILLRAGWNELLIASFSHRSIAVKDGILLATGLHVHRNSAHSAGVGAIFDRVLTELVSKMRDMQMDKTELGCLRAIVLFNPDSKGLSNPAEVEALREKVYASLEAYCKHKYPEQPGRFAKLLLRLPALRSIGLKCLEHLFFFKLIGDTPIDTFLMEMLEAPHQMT
Assay [11] can be described thus: qHTS assay for small molecule activators of the nuclear factor-kappa B (NF-kB) signaling pathway (AID 651749; active = well fitted activation curve with a large enough effect in the signal ratio; the % refers to the signal ratio; note: % of control where 0% means no effect). The following applies: NF-kB-bla ME-180 cells, beta-lactamase FRET ratio, 16 h; activation: stronger effect = higher value. In outline:
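Readout: beta-lactamase reporter driven by an NF-kB response element, detected fluorescently as loss of FRET. Cells were the ME-180 line, treated 16 hr at 37C with pin-transferred compound.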

A short description of assay [12]: qHTS assay for environmental chemicals that activate the Aryl hydrocarbon Receptor (AhR) signaling pathway (AID 651777). Note: % of control where 0% means no effect; nearly all actives have a fitted effect of over 15% in size. The following applies: 1A2-DRE human hepatoma cells, luciferase, 24 h; activation: stronger effect = higher value. In outline:
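Following a 24 hr incubation with test chemicals at 37 C and 5% CO2, 1A2-DRE human hepatoma cells received One-Glo reagent; after 30 min at room temperature, luciferase output reflected CYP1A2 induction via AhR.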

The target in assay [13] is Peroxisome proliferator-activated receptor alpha (Homo sapiens) (UniProt Q07869). The experiment in a line: qHTS assay for small molecule agonists of the peroxisome proliferator-activated receptor alpha (PPARalpha) signaling pathway (AID 651778). For max response: % of control where 0% means no effect. Note: potency is the fitted concentration of half-maximal effect. The following applies: PathHunter PPARalpha complementation, chemiluminescence, 6 h; max response: stronger effect = higher value. In outline: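 Chemiluminescence from complemented enzyme reported PPARalpha activation in cells after 6 hr of compound treatment at 37 C. The detection reagent was incubated for 60 min at room temperature, and compounds were scored as agonists.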
Peroxisome proliferator-activated receptor alpha (Homo sapiens), sequence (Q07869 whole entry, looked up): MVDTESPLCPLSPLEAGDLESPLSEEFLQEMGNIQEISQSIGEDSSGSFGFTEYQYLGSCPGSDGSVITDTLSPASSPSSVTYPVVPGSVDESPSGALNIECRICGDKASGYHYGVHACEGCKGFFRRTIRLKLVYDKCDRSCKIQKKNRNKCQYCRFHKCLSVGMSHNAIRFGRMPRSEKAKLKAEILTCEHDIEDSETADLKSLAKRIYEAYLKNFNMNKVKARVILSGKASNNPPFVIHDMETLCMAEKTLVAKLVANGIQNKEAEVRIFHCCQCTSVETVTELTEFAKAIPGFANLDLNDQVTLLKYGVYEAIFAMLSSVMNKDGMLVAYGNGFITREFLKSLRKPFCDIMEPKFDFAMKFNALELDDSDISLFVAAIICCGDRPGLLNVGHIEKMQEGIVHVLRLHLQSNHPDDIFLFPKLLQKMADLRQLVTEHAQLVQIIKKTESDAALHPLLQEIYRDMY

Assay [14] is described as follows: qHTS assay for small molecule agonists of the antioxidant response element (ARE) signaling pathway measured by Nrf2-dependant transcriptional activity (AID 720636; active = well fitted curve in the direction sought with a large enough effect in the repeat runs; an effect the other way counts as inactive or inconclusive; note: % of control where 0% means no effect). The following applies: ARE-luc HepG2, Nrf2 luciferase reporter, 16 h; series mostly up to 92.4 µM. In outline: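 ONE-Glo luminescence, read 30 min after reagent addition at room temperature, reflected ARE reporter activity in HepG2 cells that had been incubated with compound for 16 hr at 37 C in 1% dialyzed FBS.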

Assay [15] can be described thus: qHTS assay for small molecule agonists of the antioxidant response element (ARE) signaling pathway measured by Nrf2-dependant transcriptional activity - cell viability counter screen (AID 720653; active = well fitted curve in the direction sought with a large enough effect in the repeat runs; an effect the other way counts as inactive or inconclusive; note: % is set by controls: 0 for no effect and ±100 for the full control effect). The following applies: ARE-bla HepG2 viability, CellTiter-Glo ATP luminescence, 16 h; max response: stronger effect = lower value. In outline:
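Cytotoxicity counter screen: intracellular ATP quantified by CellTiter-Glo luminescence in the same ARE-bla HepG2 plates, after 16 h compound exposure and a 2 h beta-lactamase substrate step.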

A short description of assay [16]: qHTS assay for cell viability of HEK293 cells (AID 743288). Note: % is set by controls: 0 for no effect and ±100 for the full control effect; nearly all actives have a fitted effect of over 50% in size. The following applies: ATP luminescence (CellTiter-Glo), 18 h; max response: stronger effect = lower value. In outline: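 Luminescent ATP quantitation served as the viability read-out. Cells (parental HEK293, 2,000/well) received compounds after at least 5 h at 37 C and were exposed for 18 h before a 30 min room-temperature reagent step.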

Assay [17] in a line: qHTS assay for cell viability of the p53RE-bla HCT-116 cell line (AID 743292). Note: % is set by controls: 0 for no effect and ±100 for the full control effect; nearly all actives have a fitted effect of over 55% in size. The following applies: p53RE-bla HCT-116 viability, ATP luminescence, 16 h; series mostly up to 95 µM. In outline: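 After plating at 4,000 cells per well and a 5 h rest at 37 C, HCT-116 cells carrying p53RE-bla received test chemicals in DMSO. Sixteen hours later at 37 C, CellTiter-Glo was added and luminescence recorded following 30 min at room temperature.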

In assay [18] the target is Nuclear receptor subfamily 1 group I member 2 (Rattus norvegicus) (UniProt Q9R1A7). The experiment in a line: qHTS assay for small molecule activators of the rat pregnane X receptor (rPXR) signaling pathway (AID 651751; call rule not given here; note: 0% is about no effect). The following applies: rPXR reporter cells, luciferase (One-Glo), 24 h.
Nuclear receptor subfamily 1 group I member 2 (Rattus norvegicus), sequence (Q9R1A7 whole entry, looked up): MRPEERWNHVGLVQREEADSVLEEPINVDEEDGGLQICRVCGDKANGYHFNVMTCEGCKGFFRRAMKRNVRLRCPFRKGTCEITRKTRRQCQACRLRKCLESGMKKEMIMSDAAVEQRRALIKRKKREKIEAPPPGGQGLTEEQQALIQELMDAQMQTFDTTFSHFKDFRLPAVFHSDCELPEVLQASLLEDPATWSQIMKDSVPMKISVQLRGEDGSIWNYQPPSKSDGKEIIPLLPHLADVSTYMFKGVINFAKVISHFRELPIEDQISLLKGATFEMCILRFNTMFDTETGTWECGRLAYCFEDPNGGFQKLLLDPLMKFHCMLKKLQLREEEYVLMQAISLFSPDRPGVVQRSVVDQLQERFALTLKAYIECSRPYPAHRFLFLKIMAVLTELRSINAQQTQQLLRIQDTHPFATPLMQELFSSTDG
Assay [19] is described as follows: qHTS assay for small molecule activators of the human pregnane X receptor (PXR) signaling pathway (AID 720659; call rule not given here; note: 0% is about no effect). The following applies: DPX-2 HepG2 CYP3A4-luciferase, 24 h; series mostly up to 92.3 µM.
Assay [20] is described as follows: qHTS assay for small molecule activators of the p53 signaling pathway (AID 651743; active = well fitted activation curve with a large enough effect in the signal ratio, not every such curve was filed as active; the % refers to the signal ratio; note: % of control where 0% means no effect). The following applies: HCT-116 p53RE-bla, beta-lactamase FRET ratio, 16 h; activation: stronger effect = higher value. In outline: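 Read-out is fluorescence intensity from the LiveBLAzer B/G FRET substrate, added for 2 hours at room temperature after HCT-116 p53RE-bla cells had been incubated with compounds for 16 hours at 37 C.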

Vitamin D3 receptor (Homo sapiens), sequence (P11473 whole entry, looked up): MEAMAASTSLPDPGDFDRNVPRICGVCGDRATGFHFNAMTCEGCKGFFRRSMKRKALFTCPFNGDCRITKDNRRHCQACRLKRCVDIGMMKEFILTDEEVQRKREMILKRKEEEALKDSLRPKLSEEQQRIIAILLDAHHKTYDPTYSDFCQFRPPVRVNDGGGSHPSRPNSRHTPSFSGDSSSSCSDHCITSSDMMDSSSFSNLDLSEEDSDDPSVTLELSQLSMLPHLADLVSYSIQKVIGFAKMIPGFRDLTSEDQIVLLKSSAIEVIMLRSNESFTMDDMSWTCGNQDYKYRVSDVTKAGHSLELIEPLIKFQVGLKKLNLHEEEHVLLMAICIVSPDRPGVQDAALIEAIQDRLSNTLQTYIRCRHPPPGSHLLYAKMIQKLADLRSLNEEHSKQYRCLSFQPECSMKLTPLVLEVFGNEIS
Glucocorticoid receptor (Homo sapiens), sequence (P04150 whole entry, looked up): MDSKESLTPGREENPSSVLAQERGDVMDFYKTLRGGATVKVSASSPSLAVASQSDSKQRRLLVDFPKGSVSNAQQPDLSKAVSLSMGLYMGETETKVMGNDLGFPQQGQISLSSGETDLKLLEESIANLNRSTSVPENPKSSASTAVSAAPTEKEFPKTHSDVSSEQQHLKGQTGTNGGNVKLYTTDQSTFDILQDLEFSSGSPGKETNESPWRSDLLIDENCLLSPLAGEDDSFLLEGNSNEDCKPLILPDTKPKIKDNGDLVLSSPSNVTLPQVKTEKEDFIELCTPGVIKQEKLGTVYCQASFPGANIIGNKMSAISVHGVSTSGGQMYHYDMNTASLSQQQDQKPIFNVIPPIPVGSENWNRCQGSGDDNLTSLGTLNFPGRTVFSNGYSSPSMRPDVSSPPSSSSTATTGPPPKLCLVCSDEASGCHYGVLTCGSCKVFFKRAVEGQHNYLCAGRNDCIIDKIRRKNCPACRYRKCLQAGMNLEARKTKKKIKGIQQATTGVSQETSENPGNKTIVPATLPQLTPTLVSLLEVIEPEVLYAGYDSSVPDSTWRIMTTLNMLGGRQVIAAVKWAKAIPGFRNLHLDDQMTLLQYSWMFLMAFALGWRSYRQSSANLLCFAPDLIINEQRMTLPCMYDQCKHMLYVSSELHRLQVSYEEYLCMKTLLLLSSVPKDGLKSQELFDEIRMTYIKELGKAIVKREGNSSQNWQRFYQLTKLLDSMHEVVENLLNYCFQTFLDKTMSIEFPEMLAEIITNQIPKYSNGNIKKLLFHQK
Peroxisome proliferator-activated receptor delta (Homo sapiens), sequence (Q03181 whole entry, looked up): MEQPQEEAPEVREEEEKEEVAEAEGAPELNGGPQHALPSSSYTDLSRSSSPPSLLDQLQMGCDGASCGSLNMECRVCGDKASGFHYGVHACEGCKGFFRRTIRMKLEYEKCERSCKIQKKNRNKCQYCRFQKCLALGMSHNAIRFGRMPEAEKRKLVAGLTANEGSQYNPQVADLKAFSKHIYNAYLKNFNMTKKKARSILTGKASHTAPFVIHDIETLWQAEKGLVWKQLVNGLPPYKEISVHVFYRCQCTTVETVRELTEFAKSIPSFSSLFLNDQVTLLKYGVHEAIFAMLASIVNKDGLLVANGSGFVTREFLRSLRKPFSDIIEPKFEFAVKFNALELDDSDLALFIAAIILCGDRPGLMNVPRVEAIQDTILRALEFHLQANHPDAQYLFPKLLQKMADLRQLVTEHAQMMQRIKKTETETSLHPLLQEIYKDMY

Regarding `COC(OC)(C(=O)c1ccccc1)c1ccccc1`, the activation is -8.93% (inactive) in assay [1], 0.121% (inactive) in [11] and 1.33% (inactive) in assay [12]. In addition, the Potency entry in [2], in assay [4], in assay [5], in assay [7], in assay [8] and in [14] was “inactive” in each case. In addition, the Potency result in assay [17] is “inactive”. The max response was 13.5% in assay [3]; -15.2% in [9]; -6.2% (inactive) in assay [10]; -0.253% (inactive) in assay [13]; 5.37% (inactive) in assay [15]; -5.41% (inactive) in assay [16]. Moreover, the max response in assay [18] was 3.76% (inactive). The outcome in [6] and in [19] was inactive.
In the case of `CCCCCCC(O)CCCCCCCCCCC(=O)OC` (centres undefined), the figures for the activation in [1], in assay [20] and in assay [11] were -20.2% (inactive), 0.349% (inactive) and -0.158% (inactive), respectively. Further, the Potency entry in assay [2], in assay [4], in assay [7], in assay [8], in assay [14] and in assay [17] was “inactive” in each case. The max response was 18.1% in [3], 9.9% (inactive) in assay [15], -0.436% (inactive) in assay [16] and -2.07% (inactive) in assay [18]. The Potency in assay [13] is 20 µM (active). For the same molecule, the outcome in [19] was inactive.
As to `CCCCCOC(=O)COc1cc(N2C(=O)C3=C(CCCC3)C2=O)c(F)cc1Cl`, the activation is 3.85% (inactive) in assay [1] and 0.703% (inactive) in assay [12]. Besides, the Potency result in [2] and in assay [8] was “inactive” throughout. Moreover, the outcome in assay [6] and in assay [19] was inactive. Also, the max response in [13] was 1.28% (inactive); in assay [15] it was 8.37% (inactive); in [16], 4.43% (inactive); in [18], 4.68% (inactive).
In the case of `CCOCCOCCOCC`, the activation in assay [1] was -5.25% (inactive); in assay [20], -1.74% (inactive); in assay [11], -0.223% (inactive); in assay [12], 0.117% (inactive). The Potency entry in assay [2], in assay [4], in assay [7], in [8], in assay [14] and in assay [17] was “inactive” throughout. The max response in [3] was 12.8%; in assay [9], -7.04%; in [10] it was -12.1% (inactive); in assay [13] it was -2.34% (inactive); in assay [15], -4.14% (inactive); in assay [16], -13.3% (inactive). In addition, in assay [18], the max response is 1.72% (inactive). For the same molecule, the outcome in assay [6] and in [19] was inactive.
Turning to `CC(C)CCCCOC(=O)c1ccccc1C(=O)OCCCCC(C)C`, the activation in [1] was -8.95% (inactive); in assay [20], -3.26% (inactive); in assay [11] it was -2.54% (inactive); in [12], 0.811% (inactive). Also, the Potency result in assay [2], in assay [4], in [7], in assay [8], in assay [14] and in assay [17] was “inactive” in each case. Also, the max response was -26.8% in assay [3]; -6.23% in [9]; -8.08% (inactive) in assay [10]; -11% (inactive) in assay [15]; -17.5% (inactive) in assay [16]; 13.4% (inactive) in assay [18].
In the case of `CC(C)C(=O)OC(=O)C(C)C`, in assay [1], the activation is -15% (inactive). Moreover, the Potency result in assay [2], in [4], in [5], in assay [7], in assay [8] and in [14] was “inactive” throughout. Further, the Potency entry in assay [17] was “inactive”. In addition, the max response in assay [3] was 1.13%; in assay [9] it was -12.1%; in assay [13], -0.54% (inactive); in [15] it was -7.37% (inactive); in assay [16], -4.79% (inactive); in assay [18], -1.65% (inactive). Besides, in [6], the outcome was inactive.
